Results on 65 compounds are retold here after the antibiotic and cytotoxicity screens of Wong et al. (2023).

Structures are written as SMILES. Out of some 39,000 compounds screened, about 3,300 (8.5%) were called active. The sample as a whole holds a higher share of actives than the screen did.

For this assay, the system named is HepG2. The assay can be described thus: cytotoxicity call (relative viability < 0.9). To be noted: 10 µM.
On to `COc1ccc(NC(=O)N(C)C[C@H]2Oc3c(NC(=O)c4cnccn4)cccc3C(=O)N([C@H](C)CO)C[C@H]2C)cc1`, for which the cytotoxicity call was “inactive”.

Take `C[C@@H]1CN([C@H](C)CO)C(=O)c2cccc(NC(=O)C3CCCCC3)c2O[C@H]1CN(C)Cc1ccc(Cl)c(Cl)c1`: the cytotoxicity call is “inactive”.

As to `C[C@H]1CN([C@@H](C)CO)C(=O)Cc2cc(NC(=O)c3ccncc3)ccc2O[C@H]1CN(C)Cc1ccncc1`, the cytotoxicity call was “inactive”.

Consider `O=C(C[C@@H]1CC[C@H]2[C@@H](COC[C@H](O)CN2C(=O)Nc2cccc(Cl)c2)O1)NCc1ccccc1F`, for which the cytotoxicity call was “inactive”.

`C=CCN1C(=O)[C@]2(O[C@H](CCn3cc([C@H](O)c4ccccc4)nn3)[C@@H]([Si](C)(C)c3ccc(OC)cc3)[C@@H]2C)c2cc(N3C(=O)c4cccc5cccc3c45)ccc21`: the cytotoxicity call was “inactive”.

Regarding `COc1ccc([C@H]([C@H](Cc2ccccc2)OC(C)=O)N(C/C=C/[C@@H](OC(C)=O)c2ccccc2)[C@@H](Cc2ccccc2)C(OC)OC)cc1`, the cytotoxicity call was “active”.

In the case of `C[C@H]1CN([C@@H](C)CO)C(=O)Cc2cc(NS(=O)(=O)c3ccccc3)ccc2O[C@H]1CN(C)Cc1ccc(Oc2ccccc2)cc1`, the cytotoxicity call is “inactive”.

On to `Cc1noc(C)c1NC(=O)Nc1ccc2c(c1)C(=O)N([C@@H](C)CO)C[C@H](C)[C@H](CN(C)CC1CCCCC1)OCCCC[C@@H](C)O2`, for which the cytotoxicity call is “inactive”.

On to `C[C@@H]1CN([C@@H](C)CO)C(=O)c2cc(NC(=O)Cc3ccccc3)ccc2O[C@@H](C)CCCCO[C@@H]1CN(C)C(=O)NC1CCCCC1`, for which the cytotoxicity call was “inactive”.

For the compound `C[C@@H]1CN([C@H](C)CO)C(=O)Cc2cc(NC(=O)Nc3cccc4ccccc34)ccc2O[C@H]1CN(C)Cc1ccncc1`, the cytotoxicity call is “inactive”.

As for `COCC(=O)Nc1ccc2c(c1)C(=O)N(C)C[C@H](OC)[C@H](C)CN(Cc1ccccc1OC)[C@H](C)CO2`, the cytotoxicity call is “inactive”.

On to `C[C@H]1CN([C@@H](C)CO)C(=O)c2cc(C#Cc3cccc(F)c3)cnc2O[C@@H]1CN(C)CC1CCOCC1`, for which the cytotoxicity call was “inactive”.

In the case of `N=C(N)Nc1nc2ccccc2[nH]1`, the cytotoxicity call was “inactive”.

Turning to `C[C@H](CO)N1C[C@H](C)[C@H](CN(C)C(=O)Nc2ccc(F)cc2)Oc2ccc(NS(C)(=O)=O)cc2C1=O`, the cytotoxicity call is “inactive”.

As to `CCOC(=O)c1c(CN2CCN(c3ccccc3)CC2)n(-c2ccccc2)c2cc(Br)c(OC)cc12`, the cytotoxicity call was “inactive”.

For the compound `CCOC(=O)[C@H]1C/C=C/C[C@H](C(=O)OCC)C(=O)O[C@H]2[C@@H](OC)O[C@H](CO)[C@@H](OC(=O)c3c(OC)cccc3OC)[C@@H]2OC1=O`, the cytotoxicity call was “inactive”.

As to `COc1ccc(NC(=O)N(C)C[C@@H]2Oc3ccc(NS(=O)(=O)c4c(C)noc4C)cc3C(=O)N([C@H](C)CO)C[C@@H]2C)cc1`, the cytotoxicity call was “inactive”.

As for `NC(=O)NCC#Cc1ccc2c(c1)[C@]1(C(=O)N2)[C@H](C(N)=O)[C@H]2C(=O)O[C@H](c3ccccc3)[C@H](c3ccccc3)N2[C@@H]1c1ccccc1OCCO`, the cytotoxicity call is “inactive”.

Take `COc1ccc(S(=O)(=O)Nc2ccc3c(c2)CC(=O)N([C@@H](C)CO)C[C@H](C)[C@@H](CN(C)C(=O)Nc2c(C)noc2C)O3)cc1`: the cytotoxicity call is “inactive”.

Take `C[C@@H]1CN([C@@H](C)CO)C(=O)c2cc(NC(=O)Nc3ccc(F)cc3)ccc2O[C@@H](C)CCCCO[C@H]1CN(C)Cc1ccc(C(=O)O)cc1`: the cytotoxicity call is “inactive”.

As for `CN1C(=O)c2cc(NC(=O)Nc3ccccc3F)ccc2OC[C@H]2O[C@H](CC(=O)NCc3ccc(-c4ccccc4)cc3)CC[C@H]21`, the cytotoxicity call was “inactive”.

As to `Nc1c(O)cccc1C(=O)O`, the cytotoxicity call is “inactive”.

Consider `C[C@@H]1CN([C@H](C)CO)C(=O)Cc2cc(NS(=O)(=O)c3ccc(F)cc3)ccc2O[C@@H]1CN(C)C(=O)Nc1cccc2ccccc12`, for which the cytotoxicity call was “inactive”.

For `COc1ccc(NC(=O)Nc2ccc3c(c2)C(=O)N([C@H](C)CO)C[C@@H](C)[C@H](CN(C)C(=O)Nc2ccccc2)OCCCC[C@@H](C)O3)cc1`, the cytotoxicity call is “inactive”.

As for `COCC(=O)Nc1ccc2c(c1)OC[C@@H](C)N(C(=O)c1ccccc1F)C[C@@H](C)[C@H](OC)CN(C)C2=O`, the cytotoxicity call was “inactive”.

As to `c1n[nH]cc1-c1cn[nH]c1`, the cytotoxicity call was “inactive”.

As for `C[C@H](CO)N1C[C@H](C)[C@@H](CN(C)S(=O)(=O)c2ccc(Cl)cc2)OCCCC[C@H](C)Oc2ccc(NS(=O)(=O)c3ccc(F)cc3)cc2C1=O`, the cytotoxicity call is “inactive”.

Turning to `C[C@H]1CN([C@@H](C)CO)C(=O)Cc2cc(NC(=O)Nc3ccc4c(c3)OCO4)ccc2O[C@@H]1CN(C)Cc1ccc(-c2ccccc2)cc1`, the cytotoxicity call was “active”.

Regarding `Cc1noc(C)c1S(=O)(=O)Nc1ccc2c(c1)C(=O)N([C@H](C)CO)C[C@@H](C)[C@H](CN(C)Cc1ccc(C(F)(F)F)cc1)OCCCC[C@H](C)O2`, the cytotoxicity call is “active”.

As to `C[C@H]1CN([C@@H](C)CO)C(=O)Cc2cc(NC(=O)Nc3ccc(C(F)(F)F)cc3)ccc2O[C@@H]1CN(C)Cc1ccc(Oc2ccccc2)cc1`, the cytotoxicity call was “inactive”.

For the compound `C[C@@H]1CN([C@@H](C)CO)C(=O)c2cc(/C=C/c3ccccc3)cnc2O[C@H]1CN(C)C(=O)c1cnccn1`, the cytotoxicity call is “inactive”.

Take `C[C@@H]1CN([C@H](C)CO)C(=O)c2cc(NC(=O)Nc3ccc4c(c3)OCO4)ccc2O[C@@H](C)CCCCO[C@@H]1CN(C)S(=O)(=O)c1ccc(Cl)cc1`: the cytotoxicity call was “inactive”.

On to `CCCCOc1cc(C(=O)OCCN(CC)CC)ccc1N.Cl`, for which the cytotoxicity call was “inactive”.

On to `C[C@@H]1CN([C@@H](C)CO)C(=O)Cc2cc(NC(=O)Cc3ccccc3)ccc2O[C@@H]1CN(C)Cc1ccc(C(F)(F)F)cc1`, for which the cytotoxicity call was “active”.

For the compound `CCCc1cc(C)[nH]c(=O)c1CNC(=O)c1cc(-c2ccc(N3CCN(C(C)C)CC3)nc2)cc2c1cnn2C(C)C`, the cytotoxicity call is “active”.

Consider `O=C(C[C@H]1C=C[C@H](NS(=O)(=O)c2ccccc2)[C@@H](CO)O1)NCc1ccncn1`, for which the cytotoxicity call was “inactive”.

As for `C[C@@H]1CCCCO[C@H](CN(C)C(=O)Nc2cccc3ccccc23)[C@H](C)CN([C@@H](C)CO)C(=O)c2cc(NC(=O)c3ccncc3)ccc2O1`, the cytotoxicity call was “inactive”.

With `C[C@H]1CN([C@@H](C)CO)C(=O)c2cc(C#CCc3ccccc3)cnc2O[C@@H]1CN(C)C(=O)Cc1cccnc1`, the cytotoxicity call was “inactive”.

Consider `Cc1cc(N)c2ccccc2[n+]1CCCCCCCCCC[n+]1c(C)cc(N)c2ccccc21.[Cl-].[Cl-]`, for which the cytotoxicity call was “active”.

Take `C[C@H]1CN([C@@H](C)CO)C(=O)c2cc(C#CC3(O)CCCC3)cnc2O[C@@H]1CN(C)C(=O)Nc1ccc2c(c1)OCO2`: the cytotoxicity call is “inactive”.

As for `Oc1ccc(O)cc1`, the cytotoxicity call is “active”.

On to `Cc1cc(Cn2c(=O)n(Cc3cnc(C)s3)c(=O)c3cc(S(=O)(=O)NC4(C)CC4)ccc32)n(C)n1`, for which the cytotoxicity call is “inactive”.

In the case of `C[C@H](CO)N1C[C@H](C)[C@H](CN(C)C(=O)NC2CCCCC2)Oc2ccc(NC(=O)Nc3cccc4ccccc34)cc2C1=O`, the cytotoxicity call was “inactive”.

`COc1ccc2c(c1)OCC(Cc1ccc(O)c(OC)c1)C2=O` (stereo not given): the cytotoxicity call was “inactive”.

Consider `O=C1OCCN/C1=C/C(=O)c1ccccc1`, for which the cytotoxicity call was “active”.

As for `Cc1noc(C)c1S(=O)(=O)Nc1ccc2c(c1)C(=O)N([C@H](C)CO)C[C@H](C)[C@@H](CN(C)Cc1ccccc1)O2`, the cytotoxicity call was “inactive”.

As for `COc1ccc(COC[C@]23N=C4SCc5ccccc5C(=O)N4[C@H](c4ccccc4O2)[C@H]3CO[Si](C)(C)C(C)(C)C)cc1`, the cytotoxicity call was “inactive”.

Take `Cc1cccc(-c2nc3ccccc3n2CCC(C)C)c1`: the cytotoxicity call was “inactive”.

Consider `Cn1nc(-c2ccccn2)nc2c(=O)n(C)c(=O)nc1-2`, for which the cytotoxicity call is “active”.

`C[C@H](CO)N1C[C@H](C)[C@H](CN(C)C(=O)Nc2cccc3ccccc23)Oc2ncc(-c3cccc(C(F)(F)F)c3)cc2C1=O`: the cytotoxicity call was “inactive”.

`COc1ccc2c3c(n(c2c1)C)[C@H](CO)N(C[C@]13CN(C1)C(=O)c1ccncc1)C(=O)C1CCCCC1`: the cytotoxicity call is “inactive”.

For the compound `Cc1cc(C(=O)Nc2cccc3c2O[C@H](CN(C)C(=O)NC(C)C)[C@H](C)CN([C@H](C)CO)C3=O)n(C)n1`, the cytotoxicity call is “inactive”.

As for `C[C@H](CO)N1C[C@H](C)[C@H](CN(C)Cc2ccc(C(F)(F)F)cc2)OCc2ccccc2-c2ccccc2C1=O`, the cytotoxicity call was “inactive”.

Take `C[C@@H]1CCCCO[C@@H](CN(C)S(=O)(=O)c2cccs2)[C@H](C)CN([C@@H](C)CO)C(=O)c2cc(NC(=O)Cc3ccccc3)ccc2O1`: the cytotoxicity call is “inactive”.

As to `C[C@@H]1CN([C@H](C)CO)C(=O)c2cccc(NS(C)(=O)=O)c2O[C@@H]1CN(C)C(=O)Nc1ccc(F)cc1`, the cytotoxicity call was “inactive”.

For `Cc1ccc(S(=O)(=O)N(C)C[C@@H]2OCCCC[C@H](C)Oc3ccc(NC(=O)Nc4ccc(F)cc4)cc3C(=O)N([C@@H](C)CO)C[C@@H]2C)cc1`, the cytotoxicity call is “inactive”.

Consider `Cc1ccnc(NC(=O)Cn2cnc3c2c(=O)n(C)c(=O)n3C)n1`, for which the cytotoxicity call is “inactive”.

Turning to `Cc1ccc(S(=O)(=O)Nc2ccc3c(c2)C(=O)N([C@@H](C)CO)C[C@@H](C)[C@@H](CN(C)Cc2ccc(-c4ccccc4)cc2)O3)cc1`, the cytotoxicity call is “active”.

As for `C[C@@H]1CN([C@@H](C)CO)C(=O)c2cc(NS(C)(=O)=O)ccc2O[C@@H](C)CCCCO[C@@H]1CN(C)S(=O)(=O)c1cn(C)cn1`, the cytotoxicity call was “inactive”.

Take `Cc1cc(-c2cc[nH]n2)c(C)s1`: the cytotoxicity call is “inactive”.

Take `O=S1(=O)CO[C@@H](c2ccccc2)CN1`: the cytotoxicity call was “inactive”.

On to `C[C@H](CO)N1C[C@H](C)[C@@H](CN(C)C(=O)Nc2cccc3ccccc23)OCCCC[C@H](C)Oc2ccc(NS(=O)(=O)c3ccc(F)cc3)cc2C1=O`, for which the cytotoxicity call is “inactive”.

Turning to `O=C(NCCCO)c1cc2ccccc2oc1=O`, the cytotoxicity call is “inactive”.

Regarding `C[C@@H]1CN([C@H](C)CO)C(=O)c2cc(NC(=O)Nc3ccccc3)ccc2O[C@@H]1CN(C)Cc1ccc(-c2ccccc2)cc1`, the cytotoxicity call was “active”.

As for `Cc1noc(C)c1NC(=O)N(C)C[C@H]1Oc2ccc(NC(=O)Nc3cccc4ccccc34)cc2CC(=O)N([C@@H](C)CO)C[C@H]1C`, the cytotoxicity call was “inactive”.
